# Data taken from ChEMBL document CHEMBL1157539, “Thousands of chemical starting points for antimalarial lead identification” (Nature, 2010).
# What was measured:
# Assay type in all cases: functional
# Plasmodium falciparum [1] = test: GSK_TCMDC: Inhibition of Plasmodium falciparum 3D7 in whole red blood cells, using parasite LDH activity as an index of growth. Test compounds present at 2uM
# Plasmodium falciparum [2] = test: GSK_TCMDC: Inhibition of Plasmodium falciparum Dd2 in whole red blood cells, using parasite LDH activity as an index of growth. Test compounds present at 2uM
# HepG2 = test: GSK_TCMDC: Percent inhibition of human HepG2 cell line. Test compounds present at 10uM.
smiles,measurement,setting,value
O=C(C=Cc1ccc(Br)cc1)N1CCC(CCN2CCC(c3c[nH]c4ccccc34)CC2)CC1,Inhibition,Plasmodium falciparum [1],98%
same,Inhibition,Plasmodium falciparum [2],24%
same,Inhibition,HepG2,47%
CCC[C@@H]([C@@H](CC1CCC(C)CC1)C(=O)N[C@@H](CCCCNC(=O)c1ccccn1)C(=O)Nc1nccs1)N(O)C=O (stereo partly specified),Inhibition,Plasmodium falciparum [1],100%
same,Inhibition,Plasmodium falciparum [2],79%
same,Inhibition,HepG2,25%
CC(=O)Nc1ccc(Cl)c(Cl)c1,Inhibition,Plasmodium falciparum [1],95%
same,Inhibition,Plasmodium falciparum [2],98%
same,Inhibition,HepG2,5%
COc1ccccc1C1CCN(C2CCC(NC(=O)/C=C/c3cc(F)cc(C(F)(F)F)c3)CC2)CC1 (stereo unspecified),Inhibition,Plasmodium falciparum [1],98%
same,Inhibition,Plasmodium falciparum [2],57%
same,Inhibition,HepG2,92%
COc1ccc2nccc([C@@H](O)CN3CCC(NC(=O)C(c4cc5ccccc5o4)N4CCN(c5ccccc5)CC4)CC3)c2c1 (stereo partly specified),Inhibition,Plasmodium falciparum [1],99%
same,Inhibition,Plasmodium falciparum [2],99%
same,Inhibition,HepG2,19%
COc1ccc2nc(-c3ccccc3)cc(N/N=C/c3ccc([N+](=O)[O-])cc3)c2c1,Inhibition,Plasmodium falciparum [1],100%
same,Inhibition,Plasmodium falciparum [2],100%
same,Inhibition,HepG2,89%
CCN(CC)c1ccc(C(=O)Cn2ccc(=N)cc2)cc1,Inhibition,Plasmodium falciparum [1],84%
same,Inhibition,Plasmodium falciparum [2],64%
same,Inhibition,HepG2,92%
CN1CCN(Cc2ccc(-c3ccc4ncnc(Nc5ccc(OCc6ccccc6)cc5)c4c3)o2)CC1,Inhibition,Plasmodium falciparum [1],97%
same,Inhibition,Plasmodium falciparum [2],90%
same,Inhibition,HepG2,9%
CCn1c(-c2nonc2N)nc2c(-c3ccccc3)ncc(OCCCCNCCc3ncc[nH]3)c21.O=C(O)C(F)(F)F,Inhibition,Plasmodium falciparum [1],92%
same,Inhibition,Plasmodium falciparum [2],42%
same,Inhibition,HepG2,34%
Cl.c1ccc(-c2cc(NCCCCCCCCNc3cc(-c4ccccc4)nc4ccccc34)c3ccccc3n2)cc1,Inhibition,Plasmodium falciparum [1],100%
same,Inhibition,Plasmodium falciparum [2],72%
same,Inhibition,HepG2,36%
COc1cc(NC2=C(c3ccccc3)C(=O)c3ccccc32)ccn1,Inhibition,Plasmodium falciparum [1],96%
same,Inhibition,Plasmodium falciparum [2],96%
same,Inhibition,HepG2,7%
O=C(Nc1cncc(NC(=O)c2ccc(Cl)c(Cl)c2)c1)c1ccc(Cl)c(Cl)c1,Inhibition,Plasmodium falciparum [1],100%
same,Inhibition,Plasmodium falciparum [2],70%
same,Inhibition,HepG2,12%
CCCC(CNCc1cccc(OC(F)(F)C(F)F)c1)CNc1cc(=O)c2ccccc2[nH]1 (stereo unspecified),Inhibition,Plasmodium falciparum [1],100%
same,Inhibition,Plasmodium falciparum [2],94%
same,Inhibition,HepG2,0%
Fc1ccc2[nH]c(-c3ccc(-c4ccc(CN5CCN(c6cnccn6)CC5)cc4)s3)nc2c1.O=C(O)C(F)(F)F,Inhibition,Plasmodium falciparum [1],99%
same,Inhibition,Plasmodium falciparum [2],98%
same,Inhibition,HepG2,45%
O=C(Nc1ccc(N2CCN(c3ncccc3C(F)(F)F)CC2)nc1)c1cccs1,Inhibition,Plasmodium falciparum [1],83%
same,Inhibition,Plasmodium falciparum [2],40%
same,Inhibition,HepG2,7%
CC1CC(NCCCNc2cc(=O)c3ccccc3[nH]2)c2c(Cl)c(Cl)cc(Cl)c21 (stereo unspecified),Inhibition,Plasmodium falciparum [1],87%
same,Inhibition,Plasmodium falciparum [2],52%
same,Inhibition,HepG2,6%
COc1ccc2nccc([C@@H](O)CN3CCC(NCc4cc5ccccc5o4)CC3)c2c1.O=C(O)C(=O)O,Inhibition,Plasmodium falciparum [1],96%
same,Inhibition,Plasmodium falciparum [2],72%
same,Inhibition,HepG2,17%
CC(C)Oc1cc2c(cc1NS(=O)(=O)c1ccc(-c3ccc(Cl)cc3)cc1)CCN(C)CC2.Cl,Inhibition,Plasmodium falciparum [1],99%
same,Inhibition,Plasmodium falciparum [2],65%
same,Inhibition,HepG2,100%
Cc1cc(N(C)C)nc(Nc2ccc(NC(=O)C(C)Oc3ccccc3)cc2)n1 (stereo unspecified),Inhibition,Plasmodium falciparum [1],98%
same,Inhibition,Plasmodium falciparum [2],30%
same,Inhibition,HepG2,2%
Cl.Clc1ccc2c(NCCc3ccccc3)ccnc2c1,Inhibition,Plasmodium falciparum [1],93%
same,Inhibition,Plasmodium falciparum [2],99%
same,Inhibition,HepG2,31%
CCc1ccc(-c2nc3cc(NC(=O)c4cc([N+](=O)[O-])cc([N+](=O)[O-])c4)ccc3o2)cc1,Inhibition,Plasmodium falciparum [1],93%
same,Inhibition,Plasmodium falciparum [2],12%
same,Inhibition,HepG2,12%
Cc1cc(N[C@@H](CC(C)C)C(=O)NCCOc2ccccc2)nc(NCC2CCCCC2)n1.O=C(O)C(F)(F)F,Inhibition,Plasmodium falciparum [1],97%
same,Inhibition,Plasmodium falciparum [2],53%
same,Inhibition,HepG2,24%
